This note sets out measurements from PubChem BioAssay (EPA / NIEHS).

Activity calls are given as the source filed them. How the source made its calls: active means hit-call score of the fitted dose curve at least 0.9, where 1 is the maximum; inactive means score below 0.9.

Tested on in one assay: not listed separately
In words: ATG_Sox_CIS: Attagene CIS-FACTORIAL HepG2 Assay for human SRY-box transcription factor (SOX) (AID 2282960). Conditions: HepG2 Attagene cis-factorial SOX reporter, mRNA; actives raise or lower the signal. The method, boiled down:
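After 24 h of chemical treatment, transfected HepG2 reporter cells are lysed for total RNA. Transcript levels come from RT-PCR with labelled primer extension and capillary electrophoresis, analysed bidirectionally versus DMSO.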
As to `N#Cc1cc(Br)c(O)c(Br)c1`, the result was inactive.

Take `Cc1c(F)c(F)c(COC(=O)C2C(/C=C(\Cl)C(F)(F)F)C2(C)C)c(F)c1F` (stereo unspecified): the outcome was inactive.

`O=C(O)COc1nc(Cl)c(Cl)cc1Cl`: the compound was called inactive.

For the compound `COc1cnc(OC)n2nc(NS(=O)(=O)c3c(OCC(F)F)cccc3C(F)(F)F)nc12`, the compound was called inactive.

Turning to `O=C(O)c1nc(Cl)ccc1Cl`, the compound was called inactive.

With `CCOC(=O)C(Cl)Cc1cc(-n2nc(C)n(C(F)F)c2=O)c(F)cc1Cl` (stereo unspecified), the call was inactive.

`CNC(=O)ON=CC(C)(C)SC`: the result was inactive.

Turning to `CCNc1nc(Cl)nc(NCC)n1`, the compound was classed as inactive.

As for `N#CC(CCc1ccc(Cl)cc1)(Cn1cncn1)c1ccccc1` (stereo unspecified), the outcome was inactive.

On to `CCOP(=S)(OCC)SCn1c(=O)oc2cc(Cl)ccc21`, for which the call was inactive.

For the compound `CS/C(C)=N/OC(=O)N(C)SN(C)C(=O)O/N=C(\C)SC`, the compound was classed as inactive.

As to `Fc1ccc(Oc2ccnc3cc(Cl)cc(Cl)c23)cc1`, the compound was classed as inactive.

Turning to `CCON=C(CC)C1=C(O)CC(c2c(C)cc(C)cc2C)CC1=O` (stereo unspecified), the outcome was inactive.

Regarding `Cc1ccc(-c2c(Cl)nc(C#N)n2S(=O)(=O)N(C)C)cc1`, the compound was classed as inactive.

As for `CC(Oc1ccc(Cl)cc1Cl)C(=O)O` (stereo unspecified), the call was inactive.

For `CCOc1cc(Oc2ccc(C(F)(F)F)cc2Cl)ccc1[N+](=O)[O-]`, the result was inactive.

Take `CCNc1nc(Cl)nc(NC(C)C)n1`: the compound was classed as inactive.

Consider `COC(=O)C(C)Oc1ccc(Oc2ccc(Cl)cc2Cl)cc1` (stereo unspecified), for which the call was inactive.

For `Cc1cc(Cl)ccc1OCC(=O)O`, the compound was called inactive.

On to `CN(C)C(=S)SSC(=S)N(C)C`, for which the compound was called inactive.

By AC50 is commonly meant the concentration giving half of the maximal activity seen. For the compound `C#CCOS(=O)OC1CCCCC1Oc1ccc(C(C)(C)C)cc1` (stereo unspecified), the AC50 was 4.22 µM (active).

With `CC(C)Oc1cc(-n2nc(C(C)(C)C)oc2=O)c(Cl)cc1Cl`, the result was inactive.

Consider `CC1=C(C(=O)Nc2ccccc2)SCCO1`, for which the call was inactive.

`COP(N)(=O)SC` (stereo unspecified): the outcome was inactive.

`O=C(Nc1ccccc1)Nc1ccnc(Cl)c1`: the AC50 was 11.9 µM (active).

For `CC1COC(Cn2cncn2)(c2ccc(Oc3ccc(Cl)cc3)cc2Cl)O1` (stereo unspecified), the result was inactive.

As to `C=CC1(C)OC(=O)N(c2cc(Cl)cc(Cl)c2)C1=O` (stereo unspecified), the compound was classed as inactive.

In the next assay the target is Transcription factor Sp1 (Homo sapiens) (UniProt P08047). In words: ATG_Sp1_CIS: Attagene CIS-FACTORIAL HepG2 Assay for human Specificity Protein 1 (Sp1) (AID 2282961). Conditions: HepG2 Sp1 cis-reporter transcription, actives raise or lower the signal. The method, boiled down: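 Sp1-driven reporter mRNA, read as capillary electrophoresis fluorescence after RT-PCR, in transiently transfected HepG2 cells dosed for 24 h; signal change in either direction relative to DMSO.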
Transcription factor Sp1 (Homo sapiens), sequence (P08047 whole entry, looked up): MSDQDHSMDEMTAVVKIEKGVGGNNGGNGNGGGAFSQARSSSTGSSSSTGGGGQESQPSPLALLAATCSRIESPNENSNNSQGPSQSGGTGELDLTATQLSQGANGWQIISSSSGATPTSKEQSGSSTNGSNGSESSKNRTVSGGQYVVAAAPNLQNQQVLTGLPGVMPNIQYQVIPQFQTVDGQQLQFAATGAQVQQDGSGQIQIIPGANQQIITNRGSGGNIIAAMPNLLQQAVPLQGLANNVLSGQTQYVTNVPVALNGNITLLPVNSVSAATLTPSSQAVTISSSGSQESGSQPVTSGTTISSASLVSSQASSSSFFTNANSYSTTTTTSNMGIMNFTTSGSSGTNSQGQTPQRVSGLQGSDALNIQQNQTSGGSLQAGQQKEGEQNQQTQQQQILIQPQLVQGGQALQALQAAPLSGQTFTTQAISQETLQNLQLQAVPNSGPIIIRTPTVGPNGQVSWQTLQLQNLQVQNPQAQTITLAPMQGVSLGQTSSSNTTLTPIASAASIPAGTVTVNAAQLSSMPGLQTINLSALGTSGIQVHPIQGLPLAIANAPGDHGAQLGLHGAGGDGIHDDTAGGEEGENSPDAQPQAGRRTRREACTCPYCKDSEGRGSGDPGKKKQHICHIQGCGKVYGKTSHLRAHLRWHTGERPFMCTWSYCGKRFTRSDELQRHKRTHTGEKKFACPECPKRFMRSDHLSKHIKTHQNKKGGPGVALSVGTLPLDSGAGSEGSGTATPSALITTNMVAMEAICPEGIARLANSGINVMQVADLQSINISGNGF
`N#Cc1cc(Br)c(O)c(Br)c1`: the result was inactive.

Regarding `Cc1c(F)c(F)c(COC(=O)C2C(/C=C(\Cl)C(F)(F)F)C2(C)C)c(F)c1F` (stereo unspecified), the compound was classed as inactive.

For the compound `O=C(O)COc1nc(Cl)c(Cl)cc1Cl`, the compound was classed as inactive.

For the compound `COc1cnc(OC)n2nc(NS(=O)(=O)c3c(OCC(F)F)cccc3C(F)(F)F)nc12`, the result was inactive.

In the case of `O=C(O)c1nc(Cl)ccc1Cl`, the outcome was inactive.

Take `CCOC(=O)C(Cl)Cc1cc(-n2nc(C)n(C(F)F)c2=O)c(F)cc1Cl` (stereo unspecified): the call was inactive.

`CNC(=O)ON=CC(C)(C)SC`: the result was inactive.

Turning to `CCNc1nc(Cl)nc(NCC)n1`, the result was inactive.

With `N#CC(CCc1ccc(Cl)cc1)(Cn1cncn1)c1ccccc1` (stereo unspecified), the result was inactive.

As for `CCOP(=S)(OCC)SCn1c(=O)oc2cc(Cl)ccc21`, the result was inactive.

Turning to `CS/C(C)=N/OC(=O)N(C)SN(C)C(=O)O/N=C(\C)SC`, the compound was called inactive.

As to `Fc1ccc(Oc2ccnc3cc(Cl)cc(Cl)c23)cc1`, the call was inactive.

With `CCON=C(CC)C1=C(O)CC(c2c(C)cc(C)cc2C)CC1=O` (stereo unspecified), the compound was called inactive.

For the compound `Cc1ccc(-c2c(Cl)nc(C#N)n2S(=O)(=O)N(C)C)cc1`, the AC50 was 11.9 µM (active).

For the compound `CC(Oc1ccc(Cl)cc1Cl)C(=O)O` (stereo unspecified), the compound was classed as inactive.

With `CCOc1cc(Oc2ccc(C(F)(F)F)cc2Cl)ccc1[N+](=O)[O-]`, the outcome was inactive.

Consider `CCNc1nc(Cl)nc(NC(C)C)n1`, for which the call was inactive.

`COC(=O)C(C)Oc1ccc(Oc2ccc(Cl)cc2Cl)cc1` (stereo unspecified): the call was inactive.

Regarding `Cc1cc(Cl)ccc1OCC(=O)O`, the compound was called inactive.

Regarding `CN(C)C(=S)SSC(=S)N(C)C`, the compound was classed as inactive.

Consider `C#CCOS(=O)OC1CCCCC1Oc1ccc(C(C)(C)C)cc1` (stereo unspecified), for which the call was inactive.

Consider `CC(C)Oc1cc(-n2nc(C(C)(C)C)oc2=O)c(Cl)cc1Cl`, for which the compound was classed as inactive.

For the compound `CC1=C(C(=O)Nc2ccccc2)SCCO1`, the compound was classed as inactive.

With `COP(N)(=O)SC` (stereo unspecified), the result was inactive.

Regarding `O=C(Nc1ccccc1)Nc1ccnc(Cl)c1`, the AC50 was 24.9 µM (active).

Take `CC1COC(Cn2cncn2)(c2ccc(Oc3ccc(Cl)cc3)cc2Cl)O1` (stereo unspecified): the result was inactive.

In the case of `C=CC1(C)OC(=O)N(c2cc(Cl)cc(Cl)c2)C1=O` (stereo unspecified), the result was inactive.

Tested on in the next assay: not listed separately
In words: ATG_SREBP_CIS: Attagene CIS-FACTORIAL HepG2 Assay for human Sterol Regulatory Element Binding (SREBP) (AID 2282962). Particulars: HepG2 Attagene cis-factorial SREBP reporter, mRNA; actives raise or lower the signal. The method, boiled down: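 HepG2 cells transiently transfected with multiplexed cis-promoter reporter units sensing endogenous transcription factors; reporter mRNA measured 24 h after dosing by RT-PCR, 6-FAM labeling, HpaI digestion and capillary electrophoresis. Bidirectional fit versus DMSO.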
As to `N#Cc1cc(Br)c(O)c(Br)c1`, the compound was called inactive.

As for `Cc1c(F)c(F)c(COC(=O)C2C(/C=C(\Cl)C(F)(F)F)C2(C)C)c(F)c1F` (stereo unspecified), the compound was classed as inactive.

As for `O=C(O)COc1nc(Cl)c(Cl)cc1Cl`, the compound was classed as inactive.

`COc1cnc(OC)n2nc(NS(=O)(=O)c3c(OCC(F)F)cccc3C(F)(F)F)nc12`: the outcome was inactive.

As for `O=C(O)c1nc(Cl)ccc1Cl`, the call was inactive.

On to `CCOC(=O)C(Cl)Cc1cc(-n2nc(C)n(C(F)F)c2=O)c(F)cc1Cl` (stereo unspecified), for which the call was inactive.

On to `CNC(=O)ON=CC(C)(C)SC`, for which the call was inactive.

For the compound `CCNc1nc(Cl)nc(NCC)n1`, the result was inactive.

Consider `N#CC(CCc1ccc(Cl)cc1)(Cn1cncn1)c1ccccc1` (stereo unspecified), for which the AC50 was 8.22 µM (active).

For `CCOP(=S)(OCC)SCn1c(=O)oc2cc(Cl)ccc21`, the outcome was inactive.

For the compound `CS/C(C)=N/OC(=O)N(C)SN(C)C(=O)O/N=C(\C)SC`, the compound was classed as inactive.

As to `Fc1ccc(Oc2ccnc3cc(Cl)cc(Cl)c23)cc1`, the call was inactive.

Take `CCON=C(CC)C1=C(O)CC(c2c(C)cc(C)cc2C)CC1=O` (stereo unspecified): the outcome was inactive.

On to `Cc1ccc(-c2c(Cl)nc(C#N)n2S(=O)(=O)N(C)C)cc1`, for which the outcome was inactive.

Turning to `CC(Oc1ccc(Cl)cc1Cl)C(=O)O` (stereo unspecified), the call was inactive.

With `CCOc1cc(Oc2ccc(C(F)(F)F)cc2Cl)ccc1[N+](=O)[O-]`, the call was inactive.

As for `CCNc1nc(Cl)nc(NC(C)C)n1`, the result was inactive.

In the case of `COC(=O)C(C)Oc1ccc(Oc2ccc(Cl)cc2Cl)cc1` (stereo unspecified), the call was inactive.

On to `Cc1cc(Cl)ccc1OCC(=O)O`, for which the outcome was inactive.

In the case of `CN(C)C(=S)SSC(=S)N(C)C`, the result was inactive.

For `C#CCOS(=O)OC1CCCCC1Oc1ccc(C(C)(C)C)cc1` (stereo unspecified), the call was inactive.

Regarding `CC(C)Oc1cc(-n2nc(C(C)(C)C)oc2=O)c(Cl)cc1Cl`, the call was inactive.

With `CC1=C(C(=O)Nc2ccccc2)SCCO1`, the outcome was inactive.

As to `COP(N)(=O)SC` (stereo unspecified), the compound was classed as inactive.

For the compound `O=C(Nc1ccccc1)Nc1ccnc(Cl)c1`, the AC50 is 13.1 µM (active).

Consider `CC1COC(Cn2cncn2)(c2ccc(Oc3ccc(Cl)cc3)cc2Cl)O1` (stereo unspecified), for which the AC50 is 1.97 µM (active).

As for `C=CC1(C)OC(=O)N(c2cc(Cl)cc(Cl)c2)C1=O` (stereo unspecified), the compound was called inactive.
